Several values for one entry are separate records, joined by “and”; a condition that tells them apart may be missing. Identical values can stand only once. Records with an inconclusive call do not appear. Some compounds were tested as several samples or in several runs, with calls that do not always agree. Activity calls are given as the source filed them. Unless noted, calls follow the shape of the dose curve; as a rule, active = well fitted curve in the direction sought with a large enough effect; inconclusive = small, poorly fitted or top-dose-only effect, or another doubt; inactive = no such curve, though single readings can be large; an effect the other way counts as inactive or inconclusive.

Experiment [1] addresses Thioredoxin reductase 1, cytoplasmic (Rattus norvegicus) (UniProt O89049). Kind of experiment: qHTS Assay for Inhibitors of Mammalian Selenoprotein Thioredoxin Reductase 1 (TrxR1) (AID 488773).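 Also: drop in NADPH fluorescence over an 8 min run after selenite addition; series mostly up to about 57 µM; % is scaled to controls: 0 for no effect and ±100 for the full control effect; nearly all actives have a fitted effect of over 40% in size.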 Particulars: Potency: inhibition. A digest of the protocol:
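Inhibition is scored from the loss of NADPH fluorescence between first and last reads of an 8-min kinetic run. Selenite (400 uM) was the substrate, added after 15 min compound preincubation at room temperature.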

In experiment [2] the target is Flap endonuclease 1 (Homo sapiens) (UniProt P39748). In words: qHTS Validation Assay for the Inhibitors of Human Flap endonuclease 1 (FEN1) (AID 488816). Also: % is scaled to controls: 0 for no effect and ±100 for the full control effect. Summed up:
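Steps: add FEN1 (10 nM reagent) or buffer only; pin compounds; hold 15 min at room temperature; start with substrate, 50 nM final; read at 0 and 15 min; correct, normalize and fit a four-parameter Hill curve.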

Experiment [3] deals with M-phase phosphoprotein 8 (Homo sapiens) (UniProt Q99549). In words: qHTS Validation Assay for Inhibitors for MPP8 Chromodomain Interactions with Methylated Histone Tails (AID 488949). Also: nearly all actives have a fitted effect of over 55% in size. Also: potency is read from the fitted curve at half-maximal effect. A digest of the protocol:
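50 nM MPP8 + 50 nM b-H3K9me3 peptide, PBS pH 7.4/0.01% Tween-20, 30 min RT; + cpd 30 min RT; + AlphaScreen donor/Ni-chelate acceptor beads 10 ug/mL final, 30 min dark; luminescence read.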

Experiment [4] concerns the target Chromobox protein homolog 1 (Homo sapiens) (UniProt P83916). In words: qHTS Validation Assay for Inhibitors of HP1-beta Chromodomain Interactions with Methylated Histone Tails (AID 488953). Also: nearly all actives have a fitted effect of over 50% in size. Also: potency is read from the fitted curve at half-maximal effect. A digest of the protocol: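 AlphaScreen proximity signal from streptavidin donor and nickel chelate acceptor beads (final 10 ug/mL) after 30 min dark incubation. Compounds had 30 min at room temperature with preformed complex of 50 nM HP1-beta and 50 nM b-H3(1-18)K9me3 in PBS pH 7.4 with 0.01% Tween-20.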

The target in experiment [5] is Methanococcus maripaludis chaperonin (MmCpn) (UniProt Q6LX38). In words: High-Throughput Screening for Modulators of Cytosolic Chaperonin Activity: MmCpn Primary Screen (AID 488978).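 Also: 50 nM MmCpn enzyme hydrolysing 30 µM ATP at 37 °C; 0% is about no effect.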 Summed up: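 Steps: chaperonin 50 nM final; add compound, 5 min RT; start with ATP, 30 uM final; hold 10 min at 37C; add ADP Transcreener HTRF reagent, 5 min; read ex 320, em 590 and 665 nm.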

The target in experiment [6] is D(1A) dopamine receptor (Homo sapiens) (UniProt P21728). Kind of experiment: HTS Assay for Allosteric Agonists of the Human D1 Dopamine Receptor: Primary Screen for Agonists (AID 488981). Also: potency is read from the fitted curve at half-maximal effect. As to activation: 0% is about no effect. Summed up: (§1)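 Tetracycline-induced HEK293 T-REx cells force-coupled to calcium signalling were incubated overnight at 30 C and dye-loaded at room temperature. Calcium flux over 180 s after compound addition flagged agonists; a further 180 s read after EC20 dopamine flagged potentiators.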

The target is the same in experiment [7]. Kind of experiment: HTS Assay for Allosteric Agonists of the Human D1 Dopamine Receptor: Primary Screen for Potentiators (AID 488982). Also: 0% is about no effect. A digest of the protocol:
as §1

Experiment [8] shares this target. In words: HTS Assay for Allosteric Agonists of the Human D1 Dopamine Receptor: Primary Screen for Antagonists (AID 488983).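 Also: calcium flux response to an EC80 dopamine challenge measured with no-wash dye; % is scaled to controls: 0 for no effect and ±100 for the full control effect; nearly all actives have a fitted effect of over 65% in size.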 A digest of the protocol:
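Calcium-flux read-out in inducible HEK293 T-REx cells expressing D1, dye-loaded 30–90 min at room temperature. Kinetic reads: 180 s after compound (agonist phase), then 180 s after an EC80 dopamine challenge.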

Experiment [9] can be described thus: Validation screen for small molecules that induce genotoxicity in human embryonic kidney (HEK293T) cells expressing luciferase-tagged ELG1 (AID 493106). Also: potency is read from the fitted curve at half-maximal effect. A digest of the protocol:
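ELG1-luciferase reporter readout (ONE-Glo, 30 min, room temperature) after 16 hr compound treatment at 37 °C of HEK293T cells at 2,000 per well. Rising luminescence flags genotoxic stress.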

The target in experiment [10] is ATPase family AAA domain-containing protein 5 (Homo sapiens) (UniProt Q96QE3). Kind of experiment: Validation screen for small molecules that inhibit ELG1-dependent DNA repair in human embryonic kidney (HEK293T) cells expressing luciferase-tagged ELG1 (AID 493107). Also: nearly all actives have a fitted effect of over 70% in size. Also: potency is read from the fitted curve at half-maximal effect. A digest of the protocol:
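Luciferase read-out, ONE-Glo, 30 min at room temperature, follows 16 h co-exposure at 37 C of compound and the DNA-damaging agent 5-fluorouridine. Cells: HEK293T with ELG1-luciferase fusion, 2,000 per well, DMSO as vehicle.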

Experiment [11] can be described thus: Nrf2 qHTS screen for inhibitors: Validation (AID 493153; active = well fitted inhibition curve with a large enough effect in the main read-out, with a control signal flat, not every such curve was filed as active). To be noted: Potency: luciferase luminescence; viability change: measured here: cytotoxicity max response. A digest of the protocol:
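Concentration-response on A549 ARE_Fluc reporter cells exposed 18-24 h at 37 C, 5% CO2. Cytotoxicity read first by CellTiter-Fluor fluorescence (Ex 405/Em 525), then Nrf2 inhibition by BugLite luminescence after 15 min.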

A short description of experiment [12]: qHTS for Inhibitors of Cell Surface uPA Generation: Validation Assay (AID 493164).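 Also: RAW 264.7 macrophage cells exposed to compound for 18 h; 0% is about no effect.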 A digest of the protocol: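 ATP-Lite luminescence read-out: ATP remains high when uPA activity-dependent LF translocation into the cytoplasm is blocked. RAW 264.7 cells, 18 h compound exposure at 37 C; 7-point titration, 2.45 nM to 38.3 uM final.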
In experiment [13] the target is Thioredoxin reductase 1, cytoplasmic (Rattus norvegicus) (UniProt O89049). In words: qHTS Assay for Substrates of Mammalian Selenoprotein Thioredoxin Reductase 1 (TrxR1) (AID 488772).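 Also: series mostly up to about 57 µM; 0% is about no effect; a drop in NADPH fluorescence below the no-compound background marks a TrxR1 substrate.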 A digest of the protocol: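 In this dual-purpose format, potential substrates are identified from the first fluorescence read after selenite addition, not from the 8-minute delta. Rat enzyme is preincubated with NADPH and then with compound at ~22 deg C.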

The target of experiment [14] is Transient receptor potential cation channel subfamily V member 1 (Homo sapiens) (UniProt Q8NER1). In words: HTS Assay for Compounds that Act as Enhancers of the Vanilloid Receptor 1 (AID 488979). Also: 0% is about no effect. Summed up: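 TRPV1-expressing cells loaded with Fluo-8 calcium dye; compounds added and calcium influx read kinetically for 3 min (agonist phase), then capsaicin at EC20 added and read 2 min more for enhancement. Fluorescence ex 480/em 520 nm.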

Experiment [15] addresses Thyrotropin receptor (Homo sapiens) (UniProt P16473). In words: qHTS Assay for Antagonists of the Thyroid Stimulating Hormone Receptor (AID 488980). Also: series mostly up to about 58 µM; 0% is about no effect. Summed up:
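Readout is cAMP by HTRF competition between cellular cAMP and cAMP-d2 for a cryptate-labelled antibody. Antagonism was assessed in TSHR-transfected HEK293 cells stimulated with 4 nM TSH (EC80, final) in the presence of RO 20-1724.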

The target in experiment [16] is Thyrotropin-releasing hormone receptor (Homo sapiens) (UniProt P34981). Kind of experiment: qHTS for Small Molecule Agonists and Allosteric Enhancers of Human TRH Receptor: Validation Screen for Agonists (AID 493127;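 active = calcium activation more than 3 SD above the typical response in the agonist read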;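 also: intracellular calcium rise by fluo-8 fluorescence before TRH EC20 addition; 0% is about no effect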). Particulars: TRH receptor agonist cell assay; at 2 µM; stronger effect = higher value. Summed up:
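Compound-evoked intracellular calcium release in fluo-8-loaded TRHR cells, read kinetically on FDSS (Ex 480/Em 530, 1 s/cycle) after 23 nL pintool transfer. Agonist phase preceded 10 nM TRH EC20 addition.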

The nature of experiment [17]: Validation screen for small molecules that induce DNA re-replication in SW480 colon adenocarcinoma cells (AID 504364). Also: 0% is about no effect. A digest of the protocol: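 Image-based DNA content read-out: Hoechst stain 40 min, total nuclear fluorescence intensity (ex 405 nm, em 500-530 nm) after 48 h compound exposure of 250 SW480 cells/well at 37 C, 5% CO2, versus DMSO vehicle.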
Experiment [18] has as its target Galactokinase (Homo sapiens) (UniProt P51570). Kind of experiment: qHTS Validation Assay for Inhibitors of Human Galactokinase (GALK) (AID 493189). Also: 0% is about no effect. A digest of the protocol:
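5 nM GALK / 100 uM galactose / 35 uM ATP, 20 mM HEPES pH8.0, 5 mM MgCl2, 60 mM NaCl, 1 mM DTT, 0.01% BSA (final). RT 1 h; Kinase-Glo Plus luminescence.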

Chain of Thyrotropin receptor (Homo sapiens) (P16473 whole entry, looked up): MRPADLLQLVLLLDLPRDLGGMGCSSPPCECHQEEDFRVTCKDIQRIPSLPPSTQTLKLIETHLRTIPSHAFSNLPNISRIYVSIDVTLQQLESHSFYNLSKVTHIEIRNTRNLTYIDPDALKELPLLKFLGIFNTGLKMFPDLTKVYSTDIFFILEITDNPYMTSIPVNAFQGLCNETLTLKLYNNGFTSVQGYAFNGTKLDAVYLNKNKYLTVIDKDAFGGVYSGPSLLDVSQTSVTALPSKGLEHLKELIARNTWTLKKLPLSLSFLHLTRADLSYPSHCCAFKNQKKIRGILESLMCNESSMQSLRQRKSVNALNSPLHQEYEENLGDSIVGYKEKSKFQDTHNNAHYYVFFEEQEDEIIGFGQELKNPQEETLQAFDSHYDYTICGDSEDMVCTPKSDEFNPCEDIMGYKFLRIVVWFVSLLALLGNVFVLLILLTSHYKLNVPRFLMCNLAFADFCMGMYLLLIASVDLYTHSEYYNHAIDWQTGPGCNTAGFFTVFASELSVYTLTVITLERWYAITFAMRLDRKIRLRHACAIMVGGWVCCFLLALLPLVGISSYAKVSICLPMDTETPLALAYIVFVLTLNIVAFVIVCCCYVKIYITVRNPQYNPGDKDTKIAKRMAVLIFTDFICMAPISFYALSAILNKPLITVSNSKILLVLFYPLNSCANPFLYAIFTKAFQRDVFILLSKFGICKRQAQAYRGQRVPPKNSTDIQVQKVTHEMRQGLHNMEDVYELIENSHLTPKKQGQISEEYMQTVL
Chain of Chromobox protein homolog 1 (Homo sapiens) (P83916 whole entry, looked up): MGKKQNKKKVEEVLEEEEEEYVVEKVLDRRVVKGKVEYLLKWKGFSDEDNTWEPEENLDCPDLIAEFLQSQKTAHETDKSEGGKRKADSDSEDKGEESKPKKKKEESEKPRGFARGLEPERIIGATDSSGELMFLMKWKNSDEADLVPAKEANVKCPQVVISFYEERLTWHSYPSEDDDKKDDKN
Chain of D(1A) dopamine receptor (Homo sapiens) (P21728 whole entry, looked up): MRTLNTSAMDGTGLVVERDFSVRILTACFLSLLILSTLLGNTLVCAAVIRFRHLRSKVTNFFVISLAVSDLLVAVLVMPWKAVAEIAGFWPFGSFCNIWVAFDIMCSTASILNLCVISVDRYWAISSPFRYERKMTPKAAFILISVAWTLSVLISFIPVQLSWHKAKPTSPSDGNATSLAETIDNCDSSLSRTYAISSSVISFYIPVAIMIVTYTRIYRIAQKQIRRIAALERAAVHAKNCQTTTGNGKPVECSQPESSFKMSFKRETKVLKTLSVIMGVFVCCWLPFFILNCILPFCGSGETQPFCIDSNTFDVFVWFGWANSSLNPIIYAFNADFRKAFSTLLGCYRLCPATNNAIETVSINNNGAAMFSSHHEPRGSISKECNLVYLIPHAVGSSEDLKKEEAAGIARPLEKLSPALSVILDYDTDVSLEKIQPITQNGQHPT
Chain of Methanococcus maripaludis chaperonin (MmCpn) (Q6LX38 1-543): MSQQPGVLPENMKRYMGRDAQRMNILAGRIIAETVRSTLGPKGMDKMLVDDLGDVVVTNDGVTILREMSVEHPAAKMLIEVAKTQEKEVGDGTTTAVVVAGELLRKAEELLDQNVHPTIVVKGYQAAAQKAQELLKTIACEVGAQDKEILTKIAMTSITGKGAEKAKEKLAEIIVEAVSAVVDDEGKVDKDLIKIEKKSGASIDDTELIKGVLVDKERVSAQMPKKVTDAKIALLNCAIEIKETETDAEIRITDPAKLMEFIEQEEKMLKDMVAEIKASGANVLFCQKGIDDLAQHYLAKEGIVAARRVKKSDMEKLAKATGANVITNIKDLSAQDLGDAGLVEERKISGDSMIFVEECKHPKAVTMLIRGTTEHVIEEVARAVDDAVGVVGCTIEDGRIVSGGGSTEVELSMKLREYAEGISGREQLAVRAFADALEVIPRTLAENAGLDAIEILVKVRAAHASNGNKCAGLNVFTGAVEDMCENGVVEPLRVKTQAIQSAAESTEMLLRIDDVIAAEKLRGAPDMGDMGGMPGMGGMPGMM
Chain of ATPase family AAA domain-containing protein 5 (Homo sapiens) (Q96QE3 whole entry, looked up, the tested form may be a part): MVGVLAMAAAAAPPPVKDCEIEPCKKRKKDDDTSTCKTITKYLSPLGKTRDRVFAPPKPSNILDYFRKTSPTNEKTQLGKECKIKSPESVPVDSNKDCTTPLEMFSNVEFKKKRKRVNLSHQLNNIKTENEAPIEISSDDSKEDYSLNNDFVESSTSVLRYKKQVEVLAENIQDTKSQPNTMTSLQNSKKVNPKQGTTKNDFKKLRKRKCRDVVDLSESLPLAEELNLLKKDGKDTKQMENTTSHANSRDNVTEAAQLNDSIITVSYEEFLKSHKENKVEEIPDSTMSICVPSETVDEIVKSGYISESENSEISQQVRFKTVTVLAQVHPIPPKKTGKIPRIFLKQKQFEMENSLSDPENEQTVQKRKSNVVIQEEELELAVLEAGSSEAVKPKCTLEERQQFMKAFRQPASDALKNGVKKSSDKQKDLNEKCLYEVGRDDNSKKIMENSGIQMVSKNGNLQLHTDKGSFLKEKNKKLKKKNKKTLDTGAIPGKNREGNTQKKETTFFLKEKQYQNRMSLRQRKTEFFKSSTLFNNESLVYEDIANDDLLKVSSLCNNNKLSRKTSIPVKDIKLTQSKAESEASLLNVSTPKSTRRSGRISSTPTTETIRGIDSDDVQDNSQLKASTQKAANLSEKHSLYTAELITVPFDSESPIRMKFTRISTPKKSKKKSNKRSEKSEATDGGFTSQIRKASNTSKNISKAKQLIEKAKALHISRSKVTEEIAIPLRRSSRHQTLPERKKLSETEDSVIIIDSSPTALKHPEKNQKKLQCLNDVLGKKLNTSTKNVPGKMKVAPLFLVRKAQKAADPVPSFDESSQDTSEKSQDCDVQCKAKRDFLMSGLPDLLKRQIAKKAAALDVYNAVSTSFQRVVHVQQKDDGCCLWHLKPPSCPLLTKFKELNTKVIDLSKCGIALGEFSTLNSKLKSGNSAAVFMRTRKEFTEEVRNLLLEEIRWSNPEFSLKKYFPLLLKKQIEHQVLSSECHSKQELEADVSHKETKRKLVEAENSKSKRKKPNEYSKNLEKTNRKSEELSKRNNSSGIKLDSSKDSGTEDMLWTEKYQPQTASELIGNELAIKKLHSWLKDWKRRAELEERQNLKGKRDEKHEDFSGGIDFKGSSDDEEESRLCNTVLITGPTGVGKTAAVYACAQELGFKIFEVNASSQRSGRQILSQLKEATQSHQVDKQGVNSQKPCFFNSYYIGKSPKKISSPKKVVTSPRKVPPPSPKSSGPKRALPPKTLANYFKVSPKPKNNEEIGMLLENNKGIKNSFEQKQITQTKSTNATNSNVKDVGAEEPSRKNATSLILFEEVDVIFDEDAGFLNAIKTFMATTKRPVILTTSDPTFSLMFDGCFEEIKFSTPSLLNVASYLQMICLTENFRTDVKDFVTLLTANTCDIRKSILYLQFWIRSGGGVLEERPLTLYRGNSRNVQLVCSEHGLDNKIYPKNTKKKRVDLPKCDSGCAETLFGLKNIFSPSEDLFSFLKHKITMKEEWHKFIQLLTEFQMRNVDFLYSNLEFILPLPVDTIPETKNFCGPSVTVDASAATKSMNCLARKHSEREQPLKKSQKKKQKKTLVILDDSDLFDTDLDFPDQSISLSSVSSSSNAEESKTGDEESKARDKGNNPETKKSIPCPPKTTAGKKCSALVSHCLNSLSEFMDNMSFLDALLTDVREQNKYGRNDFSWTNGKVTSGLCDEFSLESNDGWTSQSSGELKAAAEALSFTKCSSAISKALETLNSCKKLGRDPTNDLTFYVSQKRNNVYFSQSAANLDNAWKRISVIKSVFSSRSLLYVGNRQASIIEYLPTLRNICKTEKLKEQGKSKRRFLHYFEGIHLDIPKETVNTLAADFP
Chain of M-phase phosphoprotein 8 (Homo sapiens) (Q99549 whole entry, looked up): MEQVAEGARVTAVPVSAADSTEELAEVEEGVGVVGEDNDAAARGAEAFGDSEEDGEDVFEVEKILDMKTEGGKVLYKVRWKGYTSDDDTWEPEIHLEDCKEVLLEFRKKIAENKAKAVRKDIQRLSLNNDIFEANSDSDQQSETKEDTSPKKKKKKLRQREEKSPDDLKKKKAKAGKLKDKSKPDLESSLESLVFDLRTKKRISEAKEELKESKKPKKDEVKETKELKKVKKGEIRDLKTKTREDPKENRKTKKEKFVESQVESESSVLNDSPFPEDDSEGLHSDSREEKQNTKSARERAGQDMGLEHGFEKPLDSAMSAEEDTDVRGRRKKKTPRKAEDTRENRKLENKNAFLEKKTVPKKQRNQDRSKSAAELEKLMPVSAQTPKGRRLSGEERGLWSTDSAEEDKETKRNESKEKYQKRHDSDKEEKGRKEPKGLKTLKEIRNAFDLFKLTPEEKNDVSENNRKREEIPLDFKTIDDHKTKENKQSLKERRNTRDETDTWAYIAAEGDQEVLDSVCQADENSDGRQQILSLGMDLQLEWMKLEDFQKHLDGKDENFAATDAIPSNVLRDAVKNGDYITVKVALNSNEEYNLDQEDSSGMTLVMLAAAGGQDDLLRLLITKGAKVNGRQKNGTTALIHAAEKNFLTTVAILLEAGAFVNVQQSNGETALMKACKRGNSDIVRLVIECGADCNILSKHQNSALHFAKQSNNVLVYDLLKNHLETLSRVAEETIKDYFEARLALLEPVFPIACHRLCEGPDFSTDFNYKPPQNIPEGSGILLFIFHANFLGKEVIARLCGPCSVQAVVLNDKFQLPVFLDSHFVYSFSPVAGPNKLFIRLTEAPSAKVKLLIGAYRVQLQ
Chain of Thyrotropin-releasing hormone receptor (Homo sapiens) (P34981 whole entry, looked up): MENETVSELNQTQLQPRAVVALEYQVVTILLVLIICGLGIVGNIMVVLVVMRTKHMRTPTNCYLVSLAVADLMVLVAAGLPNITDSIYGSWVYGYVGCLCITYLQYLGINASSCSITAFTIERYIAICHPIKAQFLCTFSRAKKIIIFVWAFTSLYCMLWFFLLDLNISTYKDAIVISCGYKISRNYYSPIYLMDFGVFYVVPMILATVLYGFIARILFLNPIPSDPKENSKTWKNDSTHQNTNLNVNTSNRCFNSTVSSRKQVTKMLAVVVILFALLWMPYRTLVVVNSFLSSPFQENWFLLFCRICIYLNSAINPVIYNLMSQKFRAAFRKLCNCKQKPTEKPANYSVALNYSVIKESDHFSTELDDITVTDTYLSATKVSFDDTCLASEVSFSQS

For the molecule `NC[C@H]1O[C@@H](n2cnc3c(N)ncnc32)[C@H](O)[C@@H]1O`, the Potency result in experiment [1], in [2], in experiment [3], in experiment [4], in experiment [6] and in experiment [7] was “inactive” throughout. Moreover, the Potency entry in experiment [8], in experiment [9], in [10] and in experiment [11] was “inactive” in each case. The molecule was called inactive in experiment [5] and in experiment [12]. The viability change in experiment [11] stood at 9.27%.
As for `C[N+]1(C)C2CC(OC(=O)[C@H](CO)c3ccccc3)CC1C1OC12` (some centres not stated), the Potency result in experiment [13], in [6], in experiment [7], in experiment [8], in experiment [9] and in [10] was “inactive” each time. Further, in experiment [11], the Potency entry is “inactive”. Besides, the result in [5] and in experiment [12] was inactive. In addition, the viability change in experiment [11] was 3.14% and -2.67%.
Turning to `COc1ccc(/C=C/C(=O)Nc2ccccc2C(=O)O)cc1OC`, the Potency entry in experiment [13], in experiment [3], in experiment [6], in experiment [8] and in experiment [17] was “inactive” throughout. In addition, the molecule was classed as inactive in experiment [5], in experiment [14] and in experiment [15]. Also, the Potency in [9] was 1640 nM (active). Also, the activation in experiment [16] is -5.44% (inactive).
As to `Nc1nc(SCc2ccc([N+](=O)[O-])cc2)c2ncn([C@@H]3O[C@H](CO)[C@@H](O)[C@H]3O)c2n1`, the Potency result in [1], in experiment [2], in experiment [3], in experiment [4], in experiment [6] and in [7] was “inactive” throughout. Also, the Potency entry in experiment [8], in experiment [9] and in experiment [11] was “inactive” in each case. Moreover, the Potency in [10] was 146 nM (active). Also, the viability change in experiment [11] turned out to be 12.2%. For the same molecule, the call in [12] was inactive.
For `NC(N)=NC(=O)c1nc(Cl)c(N2CCCCCC2)nc1N`, the Potency entry in experiment [1], in experiment [2], in experiment [6], in experiment [7], in [9] and in [10] was “inactive” throughout. Further, the Potency result in experiment [11] and in experiment [18] was “inactive” in each case. Further, the Potency in experiment [3] is 44.7 µM (active) and inactive. Besides, the outcome in experiment [5], in [15] and in experiment [12] was inactive. In experiment [16], the activation was 3.31% (inactive). Further, the viability change in [11] was -0.682%.
For the molecule `CCOC(=O)C1=C(C)NC(C)=C(C(=O)OCC)C1c1c(F)c(F)c(F)c(F)c1F`, the Potency result in experiment [1], in [2], in [3], in [4], in experiment [6] and in [7] was “inactive” throughout. Moreover, the Potency result in experiment [9] is “inactive”. Also, the call in [5] and in experiment [12] was inactive.
Turning to `NCCSSCCN`, the Potency entry in [1], in [2], in experiment [6], in experiment [7], in [8] and in [9] was “inactive” each time. The Potency entry in experiment [10], in [11] and in [17] was “inactive” in each case. The Potency in [3] was 79.4 µM (active) and inactive; in experiment [4], 50100 nM (active). Further, the result in experiment [14], in [15] and in experiment [12] was inactive. Further, in experiment [16], the activation was -0.375% (inactive). Besides, in [11], the viability change is -6.08%.
`Nc1ncnc2c1c(I)cn2[C@@H]1C[C@H](N)[C@@H](O)[C@H]1O`: the Potency result in [1], in [2], in experiment [3], in experiment [4], in experiment [6] and in experiment [8] was “inactive” each time. In experiment [9], the Potency result was “inactive”. Also, in experiment [10], the Potency was 5170 nM (active).
In the case of `CSc1nc(N)c2ncn([C@@H]3O[C@H](COP(=O)(O)OP(=O)(O)OP(=O)(O)O)[C@@H](O)[C@H]3O)c2n1`, the Potency result in [1], in experiment [2], in [3], in [4], in [9] and in experiment [11] was “inactive” throughout. For the same molecule, the result in [5] and in [12] was inactive. Also, the Potency in [6] was 1580 nM (active). Besides, in [11], the viability change is -1.62%.

The record behind these values is PubChem BioAssay (NCATS).
